Results as given in PubChem BioAssay AID1159580 (chemical genetic matrix, 2015).
In all, about 5,500 compounds went through this assay and about 2,000 (36%) were called active. Another 18% or so got no clear call; they are omitted. Cut-off read from the data, not from the text of the source: active = normalized growth mostly below about 0.91 (no sharp cut-off); inconclusive = no clear call, values can overlap the other calls; inactive = mostly above about 0.92. The list shows a part of the results.

Test: chemical genetic growth profiling, strain panel (AID 1159580);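 note: tested at 20 µM; growth read once vehicle control cultures reached saturation at 30 °C; 1 = growth at the plate median or of vehicle wells; lower values mean less growth of the strain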
Conditions: growth OD

Measured: normalized growth

COc1ccc2c(=O)c(CC(=O)O)coc2c1
inactive: S. cerevisiae deletion strains, locus YJR066W, strain TOR1, active compounds read low 0.902 | S. cerevisiae deletion strains, locus YJR075W, strain HOC1, active compounds read low 1.01 | S. cerevisiae deletion strains, locus YKL009W, strain mrt4, active compounds read low 0.981 | S. cerevisiae deletion strains, locus YKL068W, active compounds read low 0.993 | S. cerevisiae deletion strains, locus YKL085W, strain MDH1 (second series), active compounds read low 1.01 | S. cerevisiae deletion strains, locus YKL085W, strain MDH1, active compounds read low 1.01 | S. cerevisiae deletion strains, locus YKL160W, strain elf1, active compounds read low 1.04 | S. cerevisiae deletion strains, locus YKL190W, strain CNB1, active compounds read low 1 | S. cerevisiae deletion strains, locus YKR001C, strain vps1, active compounds read low 1.03 | S. cerevisiae deletion strains, locus YKR026C, strain gcn3, active compounds read low 0.985 | S. cerevisiae deletion strains, locus YKR091W, strain srl3, active compounds read low 0.99 | S. cerevisiae deletion strains, locus YLL001W, strain dnm1, active compounds read low 1 | S. cerevisiae deletion strains, locus YLL026W, active compounds read low 0.982 | S. cerevisiae deletion strains, locus YLL041C, strain sdh2, active compounds read low 0.98 | S. cerevisiae deletion strains, locus YLR027C, strain aat2, active compounds read low 0.977 | S. cerevisiae deletion strains, locus YLR039C, strain RIC1, active compounds read low 1.07 | S. cerevisiae deletion strains, locus YLR058C, strain SHM2, active compounds read low 0.999 | S. cerevisiae deletion strains, locus YLR102C, strain apc9, active compounds read low 0.992 | S. cerevisiae deletion strains, locus YLR113W, strain HOG1, active compounds read low 0.992 | S. cerevisiae deletion strains, locus YLR221C, strain rsa3, active compounds read low 0.966 | S. cerevisiae deletion strains, locus YLR258W, strain gsy2, active compounds read low 0.992 | S. cerevisiae deletion strains, locus YLR262C, strain YPT6 (second series), active compounds read low 1 | S. cerevisiae deletion strains, locus YLR262C, strain YPT6, active compounds read low 1.03 | S. cerevisiae deletion strains, locus YLR268W, strain sec22, active compounds read low 1.02 | S. cerevisiae deletion strains, locus YLR320W, strain mms22, active compounds read low 0.972 | S. cerevisiae deletion strains, locus YLR330W, strain CHS5, active compounds read low 1.01 | S. cerevisiae deletion strains, locus YLR342W, strain FKS1 (second series), active compounds read low 1.05 | S. cerevisiae deletion strains, locus YLR342W, strain FKS1, active compounds read low 0.989 | S. cerevisiae deletion strains, locus YLR357W, strain rsc2, active compounds read low 0.988 | S. cerevisiae deletion strains, locus YLR370C, strain arc18, active compounds read low 0.974 | S. cerevisiae deletion strains, locus YLR371W, strain rom2, active compounds read low 0.997 | S. cerevisiae deletion strains, locus YLR384C, strain iki3, active compounds read low 0.966 | S. cerevisiae deletion strains, locus YLR418C, strain cdc73, active compounds read low 0.971 | S. cerevisiae deletion strains, locus YML016C, strain PPZ1, active compounds read low 1 | S. cerevisiae deletion strains, locus YML032C, strain rad52, active compounds read low 1 | S. cerevisiae deletion strains, locus YML120C, strain ndi1, active compounds read low 1 | S. cerevisiae deletion strains, locus YML124C, strain tub3, active compounds read low 0.994 | S. cerevisiae deletion strains, locus YMR058W, strain fet3, active compounds read low 0.983 | S. cerevisiae deletion strains, locus YMR078C, strain ctf18, active compounds read low 0.992 | S. cerevisiae deletion strains, locus YMR125W, strain sto1, active compounds read low 1 | S. cerevisiae deletion strains, locus YMR129W, active compounds read low 0.985 | S. cerevisiae deletion strains, locus YMR205C, strain PFK2, active compounds read low 1.05 | S. cerevisiae deletion strains, locus YMR223W, strain ubp8, active compounds read low 0.994 | S. cerevisiae deletion strains, locus YMR231W, strain pep5, active compounds read low 0.972 | S. cerevisiae deletion strains, locus YMR307W, strain GAS1, active compounds read low 1.06 | S. cerevisiae deletion strains, locus YNL067W, strain RPL9B, active compounds read low 0.999 | S. cerevisiae deletion strains, locus YNL071W, strain lat1, active compounds read low 0.986 | S. cerevisiae deletion strains, locus YNL183C, strain NPR1, active compounds read low 0.972 | S. cerevisiae deletion strains, locus YNL209W, strain ssb2, active compounds read low 1.03 | S. cerevisiae deletion strains, locus YNL233W, strain BNI4, active compounds read low 1 | S. cerevisiae deletion strains, locus YNL248C, strain rpa49, active compounds read low 0.984 | S. cerevisiae deletion strains, locus YNL250W, strain rad50, active compounds read low 0.96 | S. cerevisiae deletion strains, locus YNL271C, strain bni1, active compounds read low 0.986 | S. cerevisiae deletion strains, locus YNL298W, strain CLA4, active compounds read low 0.992 | S. cerevisiae deletion strains, locus YNL307C, strain MCK1, active compounds read low 1 | S. cerevisiae deletion strains, locus YNL322C, strain KRE1 (second series), active compounds read low 0.969 | S. cerevisiae deletion strains, locus YNL322C, strain KRE1, active compounds read low 1 | S. cerevisiae deletion strains, locus YNR049C, strain mso1, active compounds read low 0.973 | S. cerevisiae deletion strains, locus YNR052C, strain pop2, active compounds read low 0.952 | S. cerevisiae deletion strains, locus YOL012C, strain htz1 1.05 | S. cerevisiae deletion strains, locus YOL147C, strain pex11, active compounds read low 0.991 | S. cerevisiae deletion strains, locus YOR001W, strain rrp6, active compounds read low 0.917 | S. cerevisiae deletion strains, locus YOR061W, strain CKA2, active compounds read low 1.01 | S. cerevisiae deletion strains, locus YOR069W, strain VPS5, active compounds read low 0.987 | S. cerevisiae deletion strains, locus YOR070C, strain gyp1, active compounds read low 0.981 | S. cerevisiae deletion strains, locus YOR080W, strain dia2, active compounds read low 0.981 | S. cerevisiae deletion strains, locus YOR083W, strain WHI5, active compounds read low 1.04 | S. cerevisiae deletion strains, locus YOR106W, strain vam3, active compounds read low 1.01 | S. cerevisiae deletion strains, locus YOR136W, strain idh2, active compounds read low 0.981 | S. cerevisiae deletion strains, locus YOR144C, strain elg1, active compounds read low 0.993 | S. cerevisiae deletion strains, locus YOR184W, strain ser1, active compounds read low 1.07 | S. cerevisiae deletion strains, locus YOR231W, strain MKK1, active compounds read low 1 | S. cerevisiae deletion strains, locus YOR265W, strain rbl2, active compounds read low 0.973 | S. cerevisiae deletion strains, locus YOR270C, strain vph1, active compounds read low 0.978 | S. cerevisiae deletion strains, locus YOR290C, strain snf2, active compounds read low 1.01 | S. cerevisiae deletion strains, locus YOR316C, strain cot1, active compounds read low 0.991 | S. cerevisiae deletion strains, locus YPL051W, strain arl3, active compounds read low 0.996 | S. cerevisiae deletion strains, locus YPL055C, strain LGE1, active compounds read low 1.08 | S. cerevisiae deletion strains, locus YPL078C, strain atp4, active compounds read low 1.03 | S. cerevisiae deletion strains, locus YPL106C, strain sse1, active compounds read low 1.03 | S. cerevisiae deletion strains, locus YPL240C, strain hsp82, active compounds read low 0.974 | S. cerevisiae deletion strains, locus YPL241C, strain CIN2, active compounds read low 1.01 | S. cerevisiae deletion strains, locus YPL256C, strain CLN2, active compounds read low 0.983 | S. cerevisiae deletion strains, locus YPR119W, strain clb2, active compounds read low 0.985 | S. cerevisiae deletion strains, locus YPR141C, strain kar3, active compounds read low 0.99 | S. cerevisiae deletion strains, locus YPR163C, strain tif3, active compounds read low 0.995 | S. cerevisiae deletion strains, locus YPR167C, strain met16, active compounds read low 0.976 | S. cerevisiae deletion strains, strain wtn01, active compounds read low 1.04 | S. cerevisiae strains, strain wild type, active compounds read low 1.02
